From PubChem BioAssay
PostGolgi ctrl = yeast control strain growth, post-Golgi counter-screen. inhibition, % at 10 µM. efflux-deficient yeast background strain, growth absorbance A615, 16 h. AID 738. 98,000 tested, 5% active
PLAP activator = activates human placental alkaline phosphatase; purified PLAP enzyme, luminescent substrate read-out; active compounds read high; activation fold at 20 µM; P05187; 96,000 tested, 1.2% active; AID 696; in the data active = activation fold above about 2
Target sequence (P05187 whole entry, looked up): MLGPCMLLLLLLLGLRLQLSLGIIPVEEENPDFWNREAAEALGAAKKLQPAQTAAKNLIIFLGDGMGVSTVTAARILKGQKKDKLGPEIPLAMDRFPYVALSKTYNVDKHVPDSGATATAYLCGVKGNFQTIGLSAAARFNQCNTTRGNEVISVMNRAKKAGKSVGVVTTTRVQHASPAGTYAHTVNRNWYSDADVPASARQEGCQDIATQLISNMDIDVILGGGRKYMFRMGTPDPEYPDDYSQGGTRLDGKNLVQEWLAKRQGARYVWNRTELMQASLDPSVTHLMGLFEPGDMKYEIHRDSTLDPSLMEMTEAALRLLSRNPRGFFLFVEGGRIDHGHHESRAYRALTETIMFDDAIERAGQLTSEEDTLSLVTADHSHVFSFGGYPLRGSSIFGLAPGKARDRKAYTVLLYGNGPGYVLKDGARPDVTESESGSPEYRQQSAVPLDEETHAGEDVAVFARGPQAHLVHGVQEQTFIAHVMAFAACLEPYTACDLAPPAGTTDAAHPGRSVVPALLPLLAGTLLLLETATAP
DAT uptake mod = changed human dopamine transporter uptake under cocaine IC80; Q01959; LLC-PK1 hDAT cells, [14C]-dopamine uptake with cocaine IC80; actives deviate in either direction; B-score at 10 µM; 110,000 tested, 1.3% active;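 active = Z score or B-score, a plate-position-corrected score, falls beyond the plate's 99.7% confidence bounds, in either direction; inactive = both scores lie inside the 99.7% bounds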
Cav32 inh = human Cav3.2 channel inhibition, primary screen. Cav3.2-expressing cells, Fluo-4 calcium fluorescence FDSS; active compounds read low. B-score at 10 µM. 100,000 tested, 4% active;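 active = single-dose well whose peak fluorescence ratio is a statistical outlier from its plate by either plate-standardised score or position-corrected B-score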
PostGolgi yeast = growth inhibition of a yeast mutant, post-Golgi transport screen. post-Golgi transport phenotypic cell assay. inhibition, % at 10 µM. 98,000 tested, 0.9% active. AID 739;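 also: yeast cells grown in 1536-well plates; yeast grown about 18 h at 30C before absorbance read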
A number is an active result; i = inactive; nt = no result given. Sampled rows, rich in hits. Any-hit rate of the full collection: about 9.6%. Rule as the data show it, unless noted: active = inhibition above about 30%; inactive = the rest.

SMILES	PostGolgi ctrl	PLAP activator	DAT uptake mod	Cav32 inh	PostGolgi yeast
O=C(CSc1nnc(Cc2cccs2)n1-c1ccccc1)Nc1ccc2c(c1)OCCO2	i	i	i	-4.8	i
CN(C)c1ncc(S(=O)(=O)c2ccc(Cl)cc2)c(-c2ccc(Cl)cc2Cl)n1	49	i	nt	nt	i
N#Cc1c2n(c3c(=O)n(Cc4ccccc4)cnc13)CCCC2	i	i	i	i	i
Cc1ccc2nsnc2c1S(=O)(=O)N1CCN(Cc2ccc3c(c2)OCO3)CC1	i	i	5.4	i	i
COc1cccc(C2c3c(-c4ccccc4)n[nH]c3C(=O)N2c2ccc(C(=O)O)cc2)c1 (stereo not given)	i	i	i	i	i
O=C1N[C@@H](Cc2ccccc2)C(=O)N1CCN1CCOCC1	i	i	i	i	i
COC(=O)C1=C(C)NC2=C(C(=O)C(C(=O)OC)C(c3ccc(OC)cc3)C2)C1c1ccccn1 (stereo not given)	i	i	i	i	i
CCOC(=O)c1sc2ncnc(N3CCN(C(=O)OCC)CC3)c2c1C	36	i	i	i	i
O=C1CN(C(=O)c2ccc(Br)o2)C(c2ccccc2)c2cc(Cl)ccc2N1 (stereo not given)	i	i	i	-4.5	i
Cc1cc(C)c(NC(=O)CSc2nnc(SCC(=O)Nc3c(C)cc(C)cc3C)n2N)c(C)c1	i	i	i	i	i
CCOc1ccc2nc(SCC(=O)Nc3ncccn3)[nH]c2c1	i	i	nt	nt	i
CCN1CCN(Cc2nc3c(c(=O)n(C)c(=O)n3C)n2CCCc2ccccc2)CC1	nt	i	nt	nt	nt
CCCOC(=O)c1ccc(NC(=O)CCOc2ccccc2)cc1	i	i	i	-4	i
Cc1ccc(S(=O)(=O)NCCc2ccncc2)cc1	i	i	i	i	i
CCCCCc1c(C)nc(Nc2nc(C)c3cc(OC)ccc3n2)[nH]c1=O	i	2	i	-3.8	i
CCc1ccccc1NS(=O)(=O)c1ccc2[nH]cc(C(=O)NCC3CCCO3)c(=O)c2c1 (stereo not given)	41.5	nt	nt	nt	i
CC1CC(C)CN(CCCNC(=O)c2csc3c2CCCC3)C1 (stereo not given)	i	i	i	i	i
COc1ccc(N2CCN(c3nc4ccccc4nc3NS(=O)(=O)c3ccccc3)CC2)cc1	i	i	i	-4.2	i
O=C(Nc1ccccc1)Nc1cccc(Cl)c1	i	i	i	i	i
CCN(CC)C(=O)c1[nH]cnc1C(=O)N[C@@H](CC(C)C)C(=O)OCc1ccccc1	nt	nt	i	i	nt
COc1ccc(CN2CC(C(=O)NCCCN3CCOCC3)CC2=O)cc1 (stereo not given)	35	i	i	i	i
COn1c(SC(C)C)nc2ccccc2c1=O	33.6	i	i	i	i
Cc1ccc(Cl)cc1NC(=O)COC(=O)C12CC3CC(CC(C3)C1)C2	36	i	i	i	i
CC1CCCCN1S(=O)(=O)c1ccc2c(c1)oc(=O)n2CC(=O)O (stereo not given)	i	i	-2.3	nt	i
O/N=C/c1cn(-c2ccccc2)nc1-c1ccc2c(c1)OCCO2	31	i	i	i	i
SMILES	PostGolgi ctrl	PLAP activator	DAT uptake mod	Cav32 inh	PostGolgi yeast
COc1ccc(CNC(=O)C/C(C)=N/NC(=O)C(c2ccccc2)c2ccccc2)cc1	i	i	i	-4.2	i
Cc1occc1-c1nnc(SCC(=O)NCCc2ccccc2)n1Cc1ccccc1	i	i	i	-4.96	i
CC12CC3CC(C)(C1)CC(C(=O)NC1=NCCS1)(C3)C2	38	i	i	i	i
CCCCOC(=O)CSc1nnc(-c2cc(OC)c(OC)c(OC)c2)o1	32	i	i	nt	i
CCCCn1c(-c2nonc2N)nc2ccccc21	i	i	i	i	i
O=C(Nc1ccccc1Cl)c1cc(S(=O)(=O)N2CCCCC2)ccc1N1CCOCC1	i	i	i	-6.3	i
CCN(CC)C(=O)CC(c1ccc2c(c1)OCO2)c1c(OC)cc(OC)c2ccc(=O)oc12 (stereo not given)	nt	nt	2.7	i	nt
CC1=C(CC(=O)O)c2cc(F)ccc2/C1=C\c1ccc(S(C)=O)cc1 (stereo not given)	nt	nt	i	i	nt
Oc1ccccc1C1Nc2cccc3cccc(c23)N1	i	i	i	i	i
Cc1cc(C)c2cc3c(N)c(C(=O)N4CCc5ccccc5C4)sc3nc2c1	i	i	i	i	i
Cc1ccc(C2CC(c3ccccc3Cl)n3nc(N)nc3N2)cc1 (stereo not given)	40	i	i	i	i
Cc1cc(Cl)ccc1NC(=S)NCc1cccs1	i	i	i	i	i
Cc1cc(C)nc(N2CCCC(C(=O)NCC(c3ccccc3)c3ccccc3)C2)n1 (stereo not given)	nt	nt	i	i	nt
O=S(=O)(c1ccccc1Cl)N1CCCC(c2nc(-c3cccnc3)no2)C1 (stereo not given)	i	i	i	i	i
CSc1cccc(NC(=O)CSc2nc3ccccc3o2)c1	i	i	i	i	i
